Measurements reported in PubChem BioAssay AID1159580 (chemical genetic matrix, 2015).
The campaign covered roughly 5,500 compounds. About 2,000 (36%) were called active. Roughly 18% stayed inconclusive and do not appear here. Cut-off read from the data, not from the text of the source: active = normalized growth mostly below about 0.91 (no sharp cut-off); inconclusive = no clear call, values can overlap the other calls; inactive = mostly above about 0.92. Some of the results follow.

Assay: chemical genetic growth profiling, strain panel (AID 1159580);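 note: tested at 20 µM; growth read once vehicle control cultures reached saturation at 30 °C; 1 = growth at the plate median or of vehicle wells; lower values mean less growth of the strain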
Details: growth OD

Measured: normalized growth

C[C@H]1C(=O)O[C@@H]2CCN3CC=C(COC(=O)[C@](C)(O)[C@]1(C)O)[C@H]23
inactive: S. cerevisiae deletion strains, locus YKL068W, stronger effect = lower value 0.992 | S. cerevisiae deletion strains, locus YKL085W, strain MDH1 (second series), stronger effect = lower value 1.04 | S. cerevisiae deletion strains, locus YKL085W, strain MDH1, stronger effect = lower value 1.04 | S. cerevisiae deletion strains, locus YKL160W, strain elf1, stronger effect = lower value 0.991 | S. cerevisiae deletion strains, locus YKL190W, strain CNB1, stronger effect = lower value 1 | S. cerevisiae deletion strains, locus YKR001C, strain vps1, stronger effect = lower value 0.986 | S. cerevisiae deletion strains, locus YKR026C, strain gcn3, stronger effect = lower value 0.986 | S. cerevisiae deletion strains, locus YKR091W, strain srl3, stronger effect = lower value 0.975 | S. cerevisiae deletion strains, locus YLL001W, strain dnm1, stronger effect = lower value 0.976 | S. cerevisiae deletion strains, locus YLL026W, stronger effect = lower value 0.99 | S. cerevisiae deletion strains, locus YLL041C, strain sdh2, stronger effect = lower value 0.993 | S. cerevisiae deletion strains, locus YLR027C, strain aat2, stronger effect = lower value 0.993 | S. cerevisiae deletion strains, locus YLR039C, strain RIC1, stronger effect = lower value 0.989 | S. cerevisiae deletion strains, locus YLR058C, strain SHM2, stronger effect = lower value 0.99 | S. cerevisiae deletion strains, locus YLR102C, strain apc9, stronger effect = lower value 0.988 | S. cerevisiae deletion strains, locus YLR113W, strain HOG1, stronger effect = lower value 1.01 | S. cerevisiae deletion strains, locus YLR221C, strain rsa3, stronger effect = lower value 1.01 | S. cerevisiae deletion strains, locus YLR258W, strain gsy2, stronger effect = lower value 0.992 | S. cerevisiae deletion strains, locus YLR262C, strain YPT6 (second series), stronger effect = lower value 0.976 | S. cerevisiae deletion strains, locus YLR262C, strain YPT6, stronger effect = lower value 1.02 | S. cerevisiae deletion strains, locus YLR268W, strain sec22, stronger effect = lower value 0.988 | S. cerevisiae deletion strains, locus YLR320W, strain mms22, stronger effect = lower value 0.997 | S. cerevisiae deletion strains, locus YLR330W, strain CHS5, stronger effect = lower value 0.992 | S. cerevisiae deletion strains, locus YLR342W, strain FKS1 (second series), stronger effect = lower value 0.976 | S. cerevisiae deletion strains, locus YLR342W, strain FKS1, stronger effect = lower value 0.997 | S. cerevisiae deletion strains, locus YLR357W, strain rsc2, stronger effect = lower value 0.979 | S. cerevisiae deletion strains, locus YLR370C, strain arc18, stronger effect = lower value 0.986 | S. cerevisiae deletion strains, locus YLR371W, strain rom2, stronger effect = lower value 0.984 | S. cerevisiae deletion strains, locus YLR384C, strain iki3, stronger effect = lower value 0.987 | S. cerevisiae deletion strains, locus YLR418C, strain cdc73, stronger effect = lower value 0.985 | S. cerevisiae deletion strains, locus YML016C, strain PPZ1, stronger effect = lower value 0.987 | S. cerevisiae deletion strains, locus YML032C, strain rad52, stronger effect = lower value 0.993 | S. cerevisiae deletion strains, locus YML120C, strain ndi1, stronger effect = lower value 0.988 | S. cerevisiae deletion strains, locus YML124C, strain tub3, stronger effect = lower value 0.987 | S. cerevisiae deletion strains, locus YMR058W, strain fet3, stronger effect = lower value 0.997 | S. cerevisiae deletion strains, locus YMR078C, strain ctf18, stronger effect = lower value 0.983 | S. cerevisiae deletion strains, locus YMR125W, strain sto1, stronger effect = lower value 0.987 | S. cerevisiae deletion strains, locus YMR129W, stronger effect = lower value 0.998 | S. cerevisiae deletion strains, locus YMR205C, strain PFK2, stronger effect = lower value 0.986 | S. cerevisiae deletion strains, locus YMR223W, strain ubp8, stronger effect = lower value 0.991 | S. cerevisiae deletion strains, locus YMR231W, strain pep5, stronger effect = lower value 0.998 | S. cerevisiae deletion strains, locus YMR263W, strain SAP30, stronger effect = lower value 1 | S. cerevisiae deletion strains, locus YMR307W, strain GAS1, stronger effect = lower value 0.983 | S. cerevisiae deletion strains, locus YNL067W, strain RPL9B, stronger effect = lower value 1.02 | S. cerevisiae deletion strains, locus YNL071W, strain lat1, stronger effect = lower value 0.991 | S. cerevisiae deletion strains, locus YNL128W, strain TEP1, stronger effect = lower value 0.98 | S. cerevisiae deletion strains, locus YNL153C, strain GIM3, stronger effect = lower value 1.02 | S. cerevisiae deletion strains, locus YNL183C, strain NPR1, stronger effect = lower value 0.969 | S. cerevisiae deletion strains, locus YNL209W, strain ssb2, stronger effect = lower value 0.994 | S. cerevisiae deletion strains, locus YNL233W, strain BNI4, stronger effect = lower value 0.995 | S. cerevisiae deletion strains, locus YNL248C, strain rpa49, stronger effect = lower value 0.995 | S. cerevisiae deletion strains, locus YNL250W, strain rad50, stronger effect = lower value 0.978 | S. cerevisiae deletion strains, locus YNL271C, strain bni1, stronger effect = lower value 0.985 | S. cerevisiae deletion strains, locus YNL298W, strain CLA4, stronger effect = lower value 0.987 | S. cerevisiae deletion strains, locus YNL307C, strain MCK1, stronger effect = lower value 0.991 | S. cerevisiae deletion strains, locus YNL322C, strain KRE1 (second series), stronger effect = lower value 0.982 | S. cerevisiae deletion strains, locus YNL322C, strain KRE1, stronger effect = lower value 0.993 | S. cerevisiae deletion strains, locus YNR049C, strain mso1, stronger effect = lower value 0.989 | S. cerevisiae deletion strains, locus YNR052C, strain pop2, stronger effect = lower value 0.987 | S. cerevisiae deletion strains, locus YOL006C, strain TOP1, stronger effect = lower value 1.03 | S. cerevisiae deletion strains, locus YOL012C, strain htz1 0.746 | S. cerevisiae deletion strains, locus YOL147C, strain pex11, stronger effect = lower value 0.997 | S. cerevisiae deletion strains, locus YOR001W, strain rrp6, stronger effect = lower value 0.995 | S. cerevisiae deletion strains, locus YOR061W, strain CKA2, stronger effect = lower value 0.989 | S. cerevisiae deletion strains, locus YOR069W, strain VPS5, stronger effect = lower value 0.984 | S. cerevisiae deletion strains, locus YOR070C, strain gyp1, stronger effect = lower value 0.994 | S. cerevisiae deletion strains, locus YOR080W, strain dia2, stronger effect = lower value 0.994 | S. cerevisiae deletion strains, locus YOR083W, strain WHI5, stronger effect = lower value 1 | S. cerevisiae deletion strains, locus YOR106W, strain vam3, stronger effect = lower value 0.998 | S. cerevisiae deletion strains, locus YOR136W, strain idh2, stronger effect = lower value 0.99 | S. cerevisiae deletion strains, locus YOR144C, strain elg1, stronger effect = lower value 0.988 | S. cerevisiae deletion strains, locus YOR184W, strain ser1, stronger effect = lower value 1.02 | S. cerevisiae deletion strains, locus YOR231W, strain MKK1, stronger effect = lower value 0.98 | S. cerevisiae deletion strains, locus YOR265W, strain rbl2, stronger effect = lower value 0.996 | S. cerevisiae deletion strains, locus YOR270C, strain vph1, stronger effect = lower value 0.967 | S. cerevisiae deletion strains, locus YOR290C, strain snf2, stronger effect = lower value 0.998 | S. cerevisiae deletion strains, locus YOR316C, strain cot1, stronger effect = lower value 0.978 | S. cerevisiae deletion strains, locus YPL051W, strain arl3, stronger effect = lower value 0.992 | S. cerevisiae deletion strains, locus YPL055C, strain LGE1, stronger effect = lower value 1.06 | S. cerevisiae deletion strains, locus YPL078C, strain atp4, stronger effect = lower value 0.993 | S. cerevisiae deletion strains, locus YPL106C, strain sse1, stronger effect = lower value 0.98 | S. cerevisiae deletion strains, locus YPL240C, strain hsp82, stronger effect = lower value 0.986 | S. cerevisiae deletion strains, locus YPL256C, strain CLN2, stronger effect = lower value 0.992 | S. cerevisiae deletion strains, locus YPR119W, strain clb2, stronger effect = lower value 0.991 | S. cerevisiae deletion strains, locus YPR141C, strain kar3, stronger effect = lower value 0.98 | S. cerevisiae deletion strains, locus YPR163C, strain tif3, stronger effect = lower value 0.986 | S. cerevisiae deletion strains, locus YPR167C, strain met16, stronger effect = lower value 0.989 | S. cerevisiae deletion strains, strain wtn01, stronger effect = lower value 0.987 | S. cerevisiae strains, strain wild type, stronger effect = lower value 0.995
